Assay results taken from PubChem BioAssay AID1159580 (chemical genetic matrix, 2015).
Where “and” joins values, the source holds several entries; their conditions need not be identical. Equal values may be shown once. In all, about 5,500 compounds went through this assay and about 2,000 (36%) were called active. About 18% were inconclusive and are not listed. No stated cut-off is given here; in the data, active means normalized growth mostly below about 0.91 (no sharp cut-off); inconclusive means no clear call, values can overlap the other calls; inactive means mostly above about 0.92. The list shows a part of the results.

Test: chemical genetic growth profiling, strain panel (AID 1159580);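 further: tested at 20 µM; growth read once vehicle control cultures reached saturation at 30 °C; 1 = growth at the plate median or of vehicle wells; lower values mean less growth of the strain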
Settings: growth OD

Measured: normalized growth

CC(C)C(=O)Nc1ccc([N+](=O)[O-])c(C(F)(F)F)c1
inactive: S. cerevisiae deletion strains, locus YKL009W, strain mrt4, hits give low values 0.984 | S. cerevisiae deletion strains, locus YKL068W, hits give low values 0.984 | S. cerevisiae deletion strains, locus YKL085W, strain MDH1 (second series), hits give low values 0.987 | S. cerevisiae deletion strains, locus YKL085W, strain MDH1, hits give low values 0.987 | S. cerevisiae deletion strains, locus YKL160W, strain elf1, hits give low values 1 | S. cerevisiae deletion strains, locus YKL190W, strain CNB1, hits give low values 0.992 | S. cerevisiae deletion strains, locus YKR026C, strain gcn3, hits give low values 1.01 | S. cerevisiae deletion strains, locus YKR091W, strain srl3, hits give low values 1.01 | S. cerevisiae deletion strains, locus YLL001W, strain dnm1, hits give low values 1.03 | S. cerevisiae deletion strains, locus YLL026W, hits give low values 1.02 | S. cerevisiae deletion strains, locus YLL041C, strain sdh2, hits give low values 1.01 | S. cerevisiae deletion strains, locus YLR027C, strain aat2, hits give low values 1.02 | S. cerevisiae deletion strains, locus YLR039C, strain RIC1, hits give low values 0.826 | S. cerevisiae deletion strains, locus YLR058C, strain SHM2, hits give low values 0.99 | S. cerevisiae deletion strains, locus YLR102C, strain apc9, hits give low values 0.968 | S. cerevisiae deletion strains, locus YLR113W, strain HOG1, hits give low values 0.93 | S. cerevisiae deletion strains, locus YLR221C, strain rsa3, hits give low values 1.04 | S. cerevisiae deletion strains, locus YLR258W, strain gsy2, hits give low values 1.02 | S. cerevisiae deletion strains, locus YLR262C, strain YPT6 (second series), hits give low values 1.01 | S. cerevisiae deletion strains, locus YLR262C, strain YPT6, hits give low values 0.899 | S. cerevisiae deletion strains, locus YLR268W, strain sec22, hits give low values 0.96 | S. cerevisiae deletion strains, locus YLR320W, strain mms22, hits give low values 1.03 | S. cerevisiae deletion strains, locus YLR330W, strain CHS5, hits give low values 0.987 | S. cerevisiae deletion strains, locus YLR342W, strain FKS1 (second series), hits give low values 0.96 | S. cerevisiae deletion strains, locus YLR342W, strain FKS1, hits give low values 1.01 | S. cerevisiae deletion strains, locus YLR357W, strain rsc2, hits give low values 1.09 | S. cerevisiae deletion strains, locus YLR370C, strain arc18, hits give low values 1.03 | S. cerevisiae deletion strains, locus YLR371W, strain rom2, hits give low values 0.974 | S. cerevisiae deletion strains, locus YLR384C, strain iki3, hits give low values 1.03 | S. cerevisiae deletion strains, locus YLR418C, strain cdc73, hits give low values 0.896 | S. cerevisiae deletion strains, locus YML016C, strain PPZ1, hits give low values 0.981 | S. cerevisiae deletion strains, locus YML032C, strain rad52, hits give low values 0.974 | S. cerevisiae deletion strains, locus YML120C, strain ndi1, hits give low values 1.01 | S. cerevisiae deletion strains, locus YML124C, strain tub3, hits give low values 0.972 | S. cerevisiae deletion strains, locus YMR058W, strain fet3, hits give low values 1.03 | S. cerevisiae deletion strains, locus YMR078C, strain ctf18, hits give low values 0.976 | S. cerevisiae deletion strains, locus YMR125W, strain sto1, hits give low values 1.03 | S. cerevisiae deletion strains, locus YMR129W, hits give low values 1.02 | S. cerevisiae deletion strains, locus YMR205C, strain PFK2, hits give low values 1.02 | S. cerevisiae deletion strains, locus YMR223W, strain ubp8, hits give low values 0.982 | S. cerevisiae deletion strains, locus YMR231W, strain pep5, hits give low values 1.03 | S. cerevisiae deletion strains, locus YMR263W, strain SAP30, hits give low values 0.982 and 1 | S. cerevisiae deletion strains, locus YMR307W, strain GAS1, hits give low values 0.832 | S. cerevisiae deletion strains, locus YNL067W, strain RPL9B, hits give low values 0.99 | S. cerevisiae deletion strains, locus YNL071W, strain lat1, hits give low values 1.02 | S. cerevisiae deletion strains, locus YNL128W, strain TEP1, hits give low values 1.01 | S. cerevisiae deletion strains, locus YNL153C, strain GIM3, hits give low values 0.99 and 0.977 | S. cerevisiae deletion strains, locus YNL175C, strain NOP13, hits give low values 0.977 | S. cerevisiae deletion strains, locus YNL183C, strain NPR1, hits give low values 0.91 | S. cerevisiae deletion strains, locus YNL197C, strain WHI3, hits give low values 0.968 | S. cerevisiae deletion strains, locus YNL209W, strain ssb2, hits give low values 1.01 | S. cerevisiae deletion strains, locus YNL224C, strain SQS1, hits give low values 0.96 | S. cerevisiae deletion strains, locus YNL233W, strain BNI4, hits give low values 0.955 | S. cerevisiae deletion strains, locus YNL248C, strain rpa49, hits give low values 1.06 | S. cerevisiae deletion strains, locus YNL250W, strain rad50, hits give low values 0.989 | S. cerevisiae deletion strains, locus YNL271C, strain bni1, hits give low values 0.975 | S. cerevisiae deletion strains, locus YNL298W, strain CLA4, hits give low values 0.978 | S. cerevisiae deletion strains, locus YNL307C, strain MCK1, hits give low values 0.958 | S. cerevisiae deletion strains, locus YNL322C, strain KRE1 (second series), hits give low values 1.02 | S. cerevisiae deletion strains, locus YNL322C, strain KRE1, hits give low values 0.997 and 1.04 | S. cerevisiae deletion strains, locus YNR049C, strain mso1, hits give low values 1.02 | S. cerevisiae deletion strains, locus YNR052C, strain pop2, hits give low values 0.978 | S. cerevisiae deletion strains, locus YOL006C, strain TOP1, hits give low values 0.851 | S. cerevisiae deletion strains, locus YOL012C, strain htz1 1.09 | S. cerevisiae deletion strains, locus YOL147C, strain pex11, hits give low values 0.978 | S. cerevisiae deletion strains, locus YOR001W, strain rrp6, hits give low values 1.05 | S. cerevisiae deletion strains, locus YOR061W, strain CKA2, hits give low values 0.987 | S. cerevisiae deletion strains, locus YOR069W, strain VPS5, hits give low values 0.99 | S. cerevisiae deletion strains, locus YOR070C, strain gyp1, hits give low values 1 | S. cerevisiae deletion strains, locus YOR080W, strain dia2, hits give low values 1.03 | S. cerevisiae deletion strains, locus YOR083W, strain WHI5 (second series), hits give low values 0.9 | S. cerevisiae deletion strains, locus YOR083W, strain WHI5, hits give low values 0.999 | S. cerevisiae deletion strains, locus YOR106W, strain vam3, hits give low values 1.04 | S. cerevisiae deletion strains, locus YOR136W, strain idh2, hits give low values 0.981 | S. cerevisiae deletion strains, locus YOR144C, strain elg1, hits give low values 0.966 | S. cerevisiae deletion strains, locus YOR184W, strain ser1, hits give low values 0.939 | S. cerevisiae deletion strains, locus YOR231W, strain MKK1, hits give low values 0.952 | S. cerevisiae deletion strains, locus YOR265W, strain rbl2, hits give low values 1 | S. cerevisiae deletion strains, locus YOR270C, strain vph1, hits give low values 1.03 | S. cerevisiae deletion strains, locus YOR290C, strain snf2, hits give low values 1.02 | S. cerevisiae deletion strains, locus YOR316C, strain cot1, hits give low values 0.977 | S. cerevisiae deletion strains, locus YPL051W, strain arl3, hits give low values 1 | S. cerevisiae deletion strains, locus YPL055C, strain LGE1, hits give low values 0.953 and 1.01 | S. cerevisiae deletion strains, locus YPL078C, strain atp4, hits give low values 1 | S. cerevisiae deletion strains, locus YPL106C, strain sse1, hits give low values 1.01 | S. cerevisiae deletion strains, locus YPL240C, strain hsp82, hits give low values 1 | S. cerevisiae deletion strains, locus YPL241C, strain CIN2, hits give low values 0.985 and 1 | S. cerevisiae deletion strains, locus YPL256C, strain CLN2, hits give low values 0.991 | S. cerevisiae deletion strains, locus YPR119W, strain clb2, hits give low values 0.973 | S. cerevisiae deletion strains, locus YPR141C, strain kar3, hits give low values 0.98 | S. cerevisiae deletion strains, locus YPR163C, strain tif3, hits give low values 0.987 | S. cerevisiae deletion strains, locus YPR167C, strain met16, hits give low values 0.984 | S. cerevisiae deletion strains, strain wtn01, hits give low values 0.954 | S. cerevisiae strains, strain wild type, hits give low values 0.986
active: S. cerevisiae deletion strains, locus YKR001C, strain vps1, hits give low values 0.837
